In PubChem BioAssay (NCATS):
Values joined by “and” are separate entries in the source; they are usually repeats but may differ in a detail not shown here. Equal entries are not always repeated. Results filed as inconclusive are left out. Values without a mark were called inactive. Active and inactive are the calls of the source. Unless noted, calls follow the shape of the dose curve; as a rule, active = well fitted curve in either direction with a large enough effect (not every such curve was filed as active); inconclusive = small, poorly fitted or top-dose-only effect, or another doubt; inactive = flat fitted curve, though single readings scatter.

How the values were obtained:
[1] = AP1 Signaling Pathway (AID 357); settings: ME-180 (cervical carcinoma) AP-1-bla reporter, EGF-induced, beta-lactamase ratio, 5 h;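 also: ME-180 reporter cells stimulated with EGF at its EC50 level; % is scaled to controls: 0 for no effect and ±100 for the full control effect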
Method in brief: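 Modulation of EGF-driven AP-1 transcription was assessed with a beta-lactamase reporter in ME-180 cells. Compound and EC50 EGF were co-incubated 5 hours at 37 °C before 2.5-hour CCF4 loading at room temperature and dual-emission reading.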

[2] = molecular target: Cytochrome P450 1A2 (Homo sapiens) (UniProt P05177); test: p450-cyp1a2 (AID 410; calls by dose curve; also: potency is read from the fitted curve at half-maximal effect;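 as to activity change, negative = inhibition: -100% = full effect of reference inhibitor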); settings: recombinant CYP1A2, luciferin-ME demethylation, luminescence; series mostly up to 57 µM
Method in brief: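 Luminescent readout of luciferin formed from Luciferin-ME by human CYP1A2; data normalized against complete inhibition by 57 uM furafylline. Enzyme 20nM, substrate 100uM at Km, 100mM KPO4 buffer, 60 min reaction at room temperature.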

[3] = NFAT Signaling Pathway (AID 444); settings: Jurkat NFAT-bla M1, carbachol, beta-lactamase ratio, 5 h;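 also: carbachol stimulus at about its EC50 of 1 µM final; % is scaled to controls: 0 for no effect and ±100 for the full control effect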
Method in brief: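 Jurkat cells with NFAT-driven β-lactamase reporter and co-expressed M1 receptor, stimulated with carbachol (final 1 uM, ~EC50), compound titration, 5 h at 37 °C. CCF4 loaded 1 h at RT; 460/530 nm ratio gave %activity and AC50.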

[4] = Cell Viability - BJ (AID 421; calls by dose curve;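 also: potency is read from the fitted curve at half-maximal effect; cells exposed to compound for 40 hours at 37 °C before readout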); settings: BJ fibroblast viability, qHTS
Method in brief: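 Cytotoxicity as drop in intracellular ATP (CellTiter-Glo, 20 min RT) after 40 hr compound exposure of BJ fibroblasts at 37 °C. Titrations scaled between DMSO and 100 uM tamoxifen, Hill-fitted for AC50.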

[5] = Cell Viability - Jurkat (AID 426;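 active = dose-dependent loss of cell ATP signal giving a full or clear fitted curve, ranked by lower potency value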; also: potency is read from the fitted curve at half-maximal effect); settings: qHTS
Method in brief: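 qHTS, 1536-well; Jurkat E6-1, 5000 cells/well, complete medium; cpd 40 hr, 37 °C; CellTiter-Glo 20 min RT; luminescence. AC50 by Hill fit.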

[6] = Cell Viability - Hek293 (AID 427;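 active = compounds whose dose-response curve shows a full or clear partial loss of cell viability, called from curve shape rather than a numeric limit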;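 also: potency is read from the fitted curve at half-maximal effect; cells exposed to compound for 40 hours at 37 °C before reading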); settings: qHTS
Method in brief: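 Luminescent ATP content (CellTiter-Glo, 20 min at room temperature) was measured after a 40 hr, 37 °C compound exposure of HEK293 cells. AC50 values came from Hill-equation fits of qHTS concentration-response data normalized to DMSO and 100 uM tamoxifen.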

[7] = Cell Viability - HepG2 (AID 433; calls by dose curve;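 also: potency is read from the fitted curve at half-maximal effect; potency for ATP loss meaning cytotoxicity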); settings: qHTS
Method in brief: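 Read-out is luciferase-based quantitation of cellular ATP as a measure of viable HepG2 cells after 40 h treatment at 37 °C. Signal decrease is scaled between DMSO-only and 100 uM tamoxifen controls, with AC50 fitted by the Hill equation.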

[8] = Cell Viability - MRC5 (AID 434; calls by dose curve;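 also: potency is read from the fitted curve at half-maximal effect; potency reflects cytotoxicity seen as loss of intracellular ATP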); settings: MRC5 lung fibroblast viability, qHTS
Method in brief: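 MRC5 normal human lung fibroblasts, 1500 cells/well, exposed to compound for 40 hr at 37 C. Cellular ATP was read by CellTiter-Glo luminescence; data normalized to DMSO and 100 uM tamoxifen, with AC50 from Hill fits.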

[9] = Cell Viability - SK-N-SH (AID 435; calls by dose curve;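 also: potency is read from the fitted curve at half-maximal effect; compound exposure lasted 40 h at 37 °C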); settings: SK-N-SH neuroblastoma cell viability qHTS
Method in brief: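 Luminescent ATP signal served as the viability read-out after 40 hours of compound treatment of human neuroblastoma SK-N-SH cells. Concentration-response data, scaled between DMSO and 100 uM tamoxifen, gave AC50 values by standard Hill modeling.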

Cytochrome P450 1A2 (Homo sapiens), sequence (P05177 whole entry, looked up): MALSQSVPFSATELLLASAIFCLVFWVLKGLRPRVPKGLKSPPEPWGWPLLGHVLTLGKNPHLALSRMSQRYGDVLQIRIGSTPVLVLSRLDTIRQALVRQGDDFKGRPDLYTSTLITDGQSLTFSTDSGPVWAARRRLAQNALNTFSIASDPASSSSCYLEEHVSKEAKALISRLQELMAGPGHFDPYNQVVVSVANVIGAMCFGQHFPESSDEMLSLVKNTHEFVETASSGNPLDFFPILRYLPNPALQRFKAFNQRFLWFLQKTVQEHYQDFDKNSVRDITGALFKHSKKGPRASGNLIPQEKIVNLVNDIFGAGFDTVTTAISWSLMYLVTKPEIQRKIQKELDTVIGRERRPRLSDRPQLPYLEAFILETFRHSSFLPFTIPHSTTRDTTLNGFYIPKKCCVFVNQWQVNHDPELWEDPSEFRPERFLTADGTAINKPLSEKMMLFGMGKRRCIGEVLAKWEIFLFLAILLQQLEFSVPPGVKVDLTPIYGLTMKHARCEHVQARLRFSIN

## CN(C(=O)CCCOc1ccc2[nH]c(=O)ccc2c1)C1CCCCC1
[1]; at 38 µM (top of the series)
  activity change, negative = inhibition: -11.1%
[2]
  Potency: inactive
[3]; at 38 µM (top of the series)
  activity change, negative = inhibition: -14.2%

## FC(F)(F)c1ccccc1-n1ccnc1
[1]; at 38 µM (top of the series)
  activity change, negative = inhibition: 7.15%
[2]
  Potency: 2.51 µM (active) and 251 nM (active)
[3]; at 38 µM (top of the series)
  activity change, negative = inhibition: -3.5%

## CCn1cc(C(=O)O)c(=O)c2cc3c(cc21)OCO3
[1]; at 17.2 µM (top of the series)
  activity change, negative = inhibition: -4.15%
[1]; at 38 µM (top of the series)
  activity change, negative = inhibition: -1.96%
[2]
  Potency: 5.01 µM (active) and 2.51 µM (active)
[3]; at 17.2 µM (top of the series)
  activity change, negative = inhibition: -7.01%
[3]; at 38 µM (top of the series)
  activity change, negative = inhibition: 7.6%

## CCn1nc(C(=O)O)c(=O)c2cc3c(cc21)OCO3
[1]; at 17.2 µM (top of the series)
  activity change, negative = inhibition: -3.87% and 14.9%
[1]; at 38 µM (top of the series)
  activity change, negative = inhibition: -2.22%
[3]; at 17.2 µM (top of the series)
  activity change, negative = inhibition: 0.808% and 1.97%
[3]; at 38 µM (top of the series)
  activity change, negative = inhibition: 8.98%

## COc1cc(Cc2cnc(N)nc2N)cc(OC)c1OC
[1]; at 17.2 µM (top of the series)
  activity change, negative = inhibition: 1.37%
[1]; at 38 µM (top of the series)
  activity change, negative = inhibition: -4.63%
[4]
  Potency: > 92 µM
[5]
  Potency: > 92 µM
[6]
  Potency: > 92 µM
[7]
  Potency: > 92 µM
[8]
  Potency: > 92 µM
[9]
  Potency: > 92 µM
[3]; at 17.2 µM (top of the series)
  activity change, negative = inhibition: -13.2%
[3]; at 38 µM (top of the series)
  activity change, negative = inhibition: -9.42%

## CC(C)(Oc1ccc(CCNC(=O)c2ccc(Cl)cc2)cc1)C(=O)O
[1]; at 17.2 µM (top of the series)
  activity change, negative = inhibition: 3.65% and 3.52%
[2]
  Potency: inactive
[3]; at 17.2 µM (top of the series)
  activity change, negative = inhibition: -9.97% and 7.1%

## COc1ccc([C@@H]2Sc3ccccc3N(CCN(C)C)C(=O)[C@@H]2OC(C)=O)cc1
[1]; at 17.2 µM (top of the series)
  activity change, negative = inhibition: 23.2%
[2]
  Potency: inactive

## Cc1scc2c1N(C(=O)CN1CCN(C)CC1)c1ccccc1NC2=O
[1]; at 17.2 µM (top of the series)
  activity change, negative = inhibition: 4.19%
[1]; at 38 µM (top of the series)
  activity change, negative = inhibition: 15.1%
[2]
  Potency: inactive
[3]; at 17.2 µM (top of the series)
  activity change, negative = inhibition: -41.8% (active)
[3]; at 38 µM (top of the series)
  activity change, negative = inhibition: -72.8% (active)

## Nc1ncn([C@@H]2O[C@H](CO)[C@@H](O)[C@H]2O)c(=O)n1
[4]
  Potency: > 92 µM
[5]
  Potency: 1.01 µM (active)
[6]
  Potency: 6.9 µM (active)
[7]
  Potency: > 92 µM
[9]
  Potency: 16.6 µM (active)
